An excerpt weighted towards active compounds, which were near 7.3% of everything screened.
p53 reactivator – qHTS assay for re-activators of p53 using a Luc reporter | Potency, µM (doses to about 92.2 µM), for inactives: at the highest dose activity change, positive = activation, most hits filed as activators | actives 0.063% (n = 320,000) | H1299 p53-A138V BP100-luciferase reporter, luminescence, 24 h; also: % of control where 0% means no effect; nearly all actives have a fitted effect of over 45% in size
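p53-null H1299 cells stably carrying temperature-sensitive p53-A138V and a BP100-luciferase reporter were pinned with compounds (4-point, 1:5 series) and held 24 hrs at 37 deg C. Luminescence was read 10 min after detection reagent.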
Rab9 prom act – qHTS Assay for Rab9 Promoter Activators; Potency, µM (titrated, usually from 9.22 µM), for the others: at the highest dose activation, negative = inhibition, most hits filed as activators; actives 2.8% (n = 320,000); Huh7 Rab9 promoter-luciferase reporter, luminescence, 24 h; also: % of control where 0% means no effect; nearly all actives have a fitted effect of over 60% in size
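Huh7 cells stably carrying a Rab9 promoter-luciferase reporter, 1500 cells per well in OP-MEM I with 10% FBS, treated with compound 24 hours at 37C. Luciferase activity read by luminescence after 10 minutes with Amplite reagent.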
NPC1 promoter act – qHTS Assay for NPC1 Promoter Activators; Huh7 NPC1 promoter luciferase reporter, 24 h; Potency, µM (doses to about 9.22 µM), for the others: at the highest dose activation, most hits filed as activators; actives 2.4% (n = 320,000); AID 485313, 2010; also: % of control where 0% means no effect; nearly all actives have a fitted effect of over 60% in size
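Quantitative HTS used a cell-based reporter: Huh7 cells stably bearing the NPC1 promoter upstream of luciferase were treated with compounds for 24 h, and promoter activation was read as luminescence.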
SMN2 splice up – qHTS Assay for Enhancers of SMN2 Splice Variant Expression; HEK293 SMN2-luciferase splicing reporter, luminescence, 30-36 h; Potency, µM (series often up to 46.1 µM), for the others: at the top dose activity change, positive = activation, actives largely listed as activators; actives 2.8% (n = 210,000); also: % of control where 0% means no effect; nearly all actives have a fitted effect of over 55% in size
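HEK293 cells carry an SMN2 […]–luciferase reporter in which exon 7 inclusion puts luciferase in frame. Cells were plated 10-12 h before compound addition, then incubated 30-36 h at 37C. ONE-Glo luminescence was read; sodium butyrate at 4.5 mM final served as control.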
ELG1 genotox – qHTS screen for small molecules that induce genotoxicity in human embryonic kidney (HEK293T) cells expressing luciferase-tagged ELG1. HEK293T ELG1-luciferase reporter, luminescence, 16 h. Potency, µM (doses to about 46 µM), for inactives: at the top dose activity change, positive = activation, usual class: activators. actives 1.3% (n = 330,000); also: % of control where 0% means no effect; nearly all actives have a fitted effect of over 60% in size
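Quantitative HTS format in 1536-well plates. HEK293T ELG1-luciferase reporter cells receive test compound and are incubated 16 hr at 37 °C, 5% CO2; ONE-Glo added, 30 min room temperature, then luminescence read.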
FLuc modulator – qHTS profiling assay for firefly luciferase inhibitor/activator using purifed enzyme and Km concentrations of substrates (counterscreen for miR-21 project). Luciferin 4-monooxygenase (Photinus pyralis), P08659. purified FLuc, Km substrates, luminescence inhibition. Potency, µM (series often up to 57.5 µM), inactives show top-dose activity change, negative = inhibition, actives largely listed as inhibitors. actives 6.9% (n = 360,000);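 also: plate controls were vehicle for no effect and reference inhibitor for full effect; nearly all actives have a fitted effect of over 55% in size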
Target sequence (P08659 whole entry, looked up): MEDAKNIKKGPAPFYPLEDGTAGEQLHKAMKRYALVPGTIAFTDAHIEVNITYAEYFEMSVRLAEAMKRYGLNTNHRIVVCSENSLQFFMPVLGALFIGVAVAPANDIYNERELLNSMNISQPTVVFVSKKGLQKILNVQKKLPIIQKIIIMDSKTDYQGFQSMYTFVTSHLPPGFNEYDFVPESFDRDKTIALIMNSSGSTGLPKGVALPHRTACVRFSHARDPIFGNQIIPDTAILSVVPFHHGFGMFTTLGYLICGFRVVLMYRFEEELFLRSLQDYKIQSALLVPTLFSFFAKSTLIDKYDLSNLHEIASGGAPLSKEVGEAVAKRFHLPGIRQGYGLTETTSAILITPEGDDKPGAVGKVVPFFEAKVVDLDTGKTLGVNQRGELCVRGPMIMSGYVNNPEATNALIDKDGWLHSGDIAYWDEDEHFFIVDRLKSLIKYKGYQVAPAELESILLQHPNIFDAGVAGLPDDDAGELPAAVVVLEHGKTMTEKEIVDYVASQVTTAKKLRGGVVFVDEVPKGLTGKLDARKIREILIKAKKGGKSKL
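Biochemical qHTS of compounds, final roughly 60 µM downward over six points, against 10 nM purified firefly luciferase using Km concentrations of substrates (10 uM D-luciferin, 10 uM ATP) in Tris acetate pH 7.5 buffer; luminescence output.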
* hit, by the source's call; ? = inconclusive; . = not tested or not shown; [ ] = dose if it differs, or a comment. Calls follow the shape of the dose curve; as a rule, active = well fitted curve in the direction sought with a large enough effect; inconclusive = small, poorly fitted or top-dose-only effect, or another doubt; inactive = no such curve, though single readings can be large; an effect the other way counts as inactive or inconclusive. Potency is read from the fitted curve at half-maximal effect.

SMILES	p53 reactivator	Rab9 prom act	NPC1 promoter act	SMN2 splice up	ELG1 genotox	FLuc modulator
COc1cccc(C(=O)Nc2ccc(NC(=O)C3CC3)nc2)c1	-2%	3%	-2%	.	3%	-2%
Cc1cc(C(=O)N/N=C/c2ccccc2Br)no1	24%	26%	20%	2%	4%	21µM*
Cc1ccc(C2=NC(c3ccccc3)=Nc3ccc(Cl)cc3N2)cc1	.	.	.	-5%	.	11µM*
Cn1nnnc1SCc1nc2ccccc2s1	?	?	20%	?	14%	?
COc1ccccc1CNc1nc(-c2ccco2)nn1S(C)(=O)=O	.	.	.	.	.	-1%
Cc1noc(C)c1C(=O)N1CCC2(CC1)CN(C(=O)Nc1cccc(F)c1)C2	.	.	.	-11%	.	.
CC(C)Nc1nc2ccccc2c(=O)[nH]1	-1%	1%	-2%	.	1%	-4%
O=C(c1ccco1)N1CCC2(CC1)CN(C(c1ccccc1)c1ccccc1)C2	.	.	.	-17%	.	.
Cc1onc(-c2ccc3c(c2)OCO3)c1-c1ccc2[nH]ccc2c1	.	?	2%	.	15%	0%
CC(C)(C)c1ccc(C(=O)Nc2ccccc2NC(=O)c2ccco2)cc1	5%	-2%	-1%	-13%	-3%	19µM*
O=C(Cn1cnc2ccccc2c1=O)Nc1ccc2c(c1)OCO2	?	?	24%	?	?	19µM*
CCOc1cc(C(=O)NCc2nc(-c3cccc(C)c3)no2)cc(OCC)c1OCC	.	.	.	-5%	.	-7%
Cc1nc(-c2cccc(NC(=O)C3CCCCC3)c2)cs1	-3%	1%	0%	9%	-1%	?
Cc1c(C)c2ccc(O[C@@H]3O[C@H](CO)[C@H](O)[C@H](O)[C@H]3O)cc2oc1=O	2%	6%	0%	.	7%	6%
CC(C)C[C@@H](CC(=O)N[C@@H](CCC(=O)O)CC(=O)O)NC(=O)[C@@H]1CCCC[C@H]1NC(=O)C[C@@H](NC(=O)C[C@H](Cc1ccccc1)NC(=O)[C@@H]1CCCC[C@H]1N)C(C)C	.	.	.	-2%	.	.
Cn1c(-c2ccc(C=O)s2)nc2ccccc21	24%	1%	-2%	25%	15µM*	?
Clc1ccc(-c2cn3c(n2)CCC3)cc1	?	?	2.2µM*	18%	4.1µM*	12µM*
CCCCCC(=O)Nc1cccc(C2=NOC3(C2)C[C@H](C(N)=O)N(C(=O)COc2ccc(Cl)cc2)C3)c1 (stereo partly specified)	-4%	-6%	-9%	.	-15%	-16%
CCOC(=O)c1ccc(NC(=O)Nc2ccc(OC)c(OC)c2)cc1	-13%	-3%	1%	-4%	-13%	?
CCOc1ccc(CN(C(=O)c2cc(=O)c3cc(Cl)ccc3o2)C2CCS(=O)(=O)C2)cc1 (stereo unspecified)	.	.	.	?	.	1%
COC(=O)c1cc(-c2ccccc2)n(CC(=O)O)c1C	10%	11%	1%	.	-4%	4%
COc1ccc(C(=O)NCCSc2ccccc2)cc1	?	0.35µM*	0.35µM*	2.8µM*	2.6µM*	1.5µM*
Clc1ccc(OCc2nc3ccccc3[nH]2)cc1	9%	1.1µM*	2µM*	11µM*	?	3.4µM*
COc1cccc(NC(=O)C2CCN(c3nc4ccccc4nc3C(F)(F)F)CC2)c1	.	.	.	.	.	-1%
Cc1ccc(NCCC(=O)c2cccs2)cc1Cl	?	1%	8%	5%	21µM*	?
SMILES	p53 reactivator	Rab9 prom act	NPC1 promoter act	SMN2 splice up	ELG1 genotox	FLuc modulator
O=C(N/N=C/c1cccc(O)c1)c1ccc2c(c1)OCCO2	?	-1%	?	.	?	1.7µM*
Cc1cc(C(=O)COC(=O)c2cc(Cl)ccc2N)c(C)n1Cc1ccco1	?	2.5µM*	3.5µM*	14µM*	9.2µM*	2.4µM*
O=C(O)c1cccc(-c2nc(-c3ccccc3C(F)(F)F)no2)c1	.	.	.	.	.	0.17µM*
Cc1ccc(NC(=O)Cc2nnc(SCC(=O)Nc3ccccc3)n2C)cc1	0%	-6%	1%	5%	0%	19µM*
CCN(CC)c1ccc(-c2nn3c(-c4cccnc4)nnc3s2)cc1	0%	-20%	-23%	2%	-7%	21µM*
O=C(Cn1cnc2ccccc2c1=O)NCc1ccc2c(c1)OCO2	-10%	-7%	1%	-2%	0%	-3%
COc1ccc(/C=N/NC(=O)c2nc(-c3ccccc3)n(-c3ccccc3)n2)cc1OC	-2%	7%	-8%	-2%	0%	17µM*
Cc1nc2nc(-c3ccccc3)cc(=O)n2[nH]1	26%	17%	17%	?	?	7.6µM*
Cc1cc(C)cc(NC2=C(N)C(=O)c3ccccc3C2=O)c1	?	?	?	.	?	15µM*
CCCCN(CC)CCNC(=O)CN1C(=O)COc2ccc(S(=O)(=O)N3CCOCC3)cc21	.	.	.	11%	.	0%
CCOC(=O)c1cccc(NC(=O)c2ccc(N(C)C)cc2)c1	?	0.28µM*	0.4µM*	?	8%	1.7µM*
COc1cccc(C2C(C(N)=O)=C(C)Nc3nc(-c4ccccc4Cl)nn32)c1 (stereo unspecified)	-6%	-1%	-4%	?	18µM*	1%
COc1ccccc1C(=O)NCC(=O)Nc1ccc2c(c1)CCC2	?	26%	?	.	?	12µM*
CC1(C)CC(=O)C(N=Nc2cc(Cl)c(Cl)c(Cl)c2)=C(O)C1	10%	25%	1%	2%	?	?

Source: PubChem
